Where “and” joins values, the source holds several entries; their conditions need not be identical. Identical values can stand only once. Screen size: about 5,500 compounds; about 2,000 (36%) were called active. Inconclusive results (about 18%) are left out. No stated cut-off is given here; in the data, active means normalized growth mostly below about 0.91 (no sharp cut-off); inconclusive means no clear call, values can overlap the other calls; inactive means mostly above about 0.92. Some of the results follow.
Assay: chemical genetic growth profiling, strain panel (AID 1159580);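 further: tested at 20 µM; growth read once vehicle control cultures reached saturation at 30 °C; 1 = growth at the plate median or of vehicle wells; lower values mean less growth of the strain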
Conditions: growth OD

Measured: normalized growth

CCCCNC(=O)NS(=O)(=O)c1ccc(C)cc1
inactive: S. cerevisiae deletion strains, locus YJR075W, strain HOC1, active compounds read low 0.963 and 0.994 | S. cerevisiae deletion strains, locus YKL009W, strain mrt4, active compounds read low 0.953 | S. cerevisiae deletion strains, locus YKL068W, active compounds read low 0.98 | S. cerevisiae deletion strains, locus YKL085W, strain MDH1 (second series), active compounds read low 0.973 | S. cerevisiae deletion strains, locus YKL085W, strain MDH1, active compounds read low 0.973 | S. cerevisiae deletion strains, locus YKL160W, strain elf1, active compounds read low 1 | S. cerevisiae deletion strains, locus YKL190W, strain CNB1, active compounds read low 0.991 | S. cerevisiae deletion strains, locus YKR001C, strain vps1, active compounds read low 0.985 | S. cerevisiae deletion strains, locus YKR026C, strain gcn3, active compounds read low 0.999 | S. cerevisiae deletion strains, locus YKR091W, strain srl3, active compounds read low 1.01 | S. cerevisiae deletion strains, locus YLL001W, strain dnm1, active compounds read low 1.02 | S. cerevisiae deletion strains, locus YLL026W, active compounds read low 1.01 | S. cerevisiae deletion strains, locus YLL041C, strain sdh2, active compounds read low 1.01 | S. cerevisiae deletion strains, locus YLR027C, strain aat2, active compounds read low 1 | S. cerevisiae deletion strains, locus YLR039C, strain RIC1, active compounds read low 0.961 | S. cerevisiae deletion strains, locus YLR058C, strain SHM2, active compounds read low 0.991 | S. cerevisiae deletion strains, locus YLR102C, strain apc9, active compounds read low 0.985 | S. cerevisiae deletion strains, locus YLR113W, strain HOG1, active compounds read low 0.915 | S. cerevisiae deletion strains, locus YLR221C, strain rsa3, active compounds read low 0.952 | S. cerevisiae deletion strains, locus YLR258W, strain gsy2, active compounds read low 1.01 | S. cerevisiae deletion strains, locus YLR262C, strain YPT6 (second series), active compounds read low 0.984 | S. cerevisiae deletion strains, locus YLR262C, strain YPT6, active compounds read low 0.933 | S. cerevisiae deletion strains, locus YLR268W, strain sec22, active compounds read low 0.951 | S. cerevisiae deletion strains, locus YLR320W, strain mms22, active compounds read low 0.999 | S. cerevisiae deletion strains, locus YLR330W, strain CHS5, active compounds read low 0.986 | S. cerevisiae deletion strains, locus YLR342W, strain FKS1 (second series), active compounds read low 1.01 | S. cerevisiae deletion strains, locus YLR342W, strain FKS1, active compounds read low 1.02 | S. cerevisiae deletion strains, locus YLR357W, strain rsc2, active compounds read low 1.02 | S. cerevisiae deletion strains, locus YLR370C, strain arc18, active compounds read low 1.02 | S. cerevisiae deletion strains, locus YLR371W, strain rom2, active compounds read low 0.974 | S. cerevisiae deletion strains, locus YLR384C, strain iki3, active compounds read low 1.02 | S. cerevisiae deletion strains, locus YLR418C, strain cdc73, active compounds read low 1.01 | S. cerevisiae deletion strains, locus YML016C, strain PPZ1, active compounds read low 0.996 | S. cerevisiae deletion strains, locus YML032C, strain rad52, active compounds read low 0.983 | S. cerevisiae deletion strains, locus YML120C, strain ndi1, active compounds read low 1.03 | S. cerevisiae deletion strains, locus YML124C, strain tub3, active compounds read low 0.979 | S. cerevisiae deletion strains, locus YMR058W, strain fet3, active compounds read low 1.02 | S. cerevisiae deletion strains, locus YMR078C, strain ctf18, active compounds read low 0.969 | S. cerevisiae deletion strains, locus YMR125W, strain sto1, active compounds read low 1.02 | S. cerevisiae deletion strains, locus YMR129W, active compounds read low 1.01 | S. cerevisiae deletion strains, locus YMR205C, strain PFK2, active compounds read low 1.01 | S. cerevisiae deletion strains, locus YMR223W, strain ubp8, active compounds read low 1.01 | S. cerevisiae deletion strains, locus YMR231W, strain pep5, active compounds read low 1 | S. cerevisiae deletion strains, locus YMR263W, strain SAP30, active compounds read low 0.999 | S. cerevisiae deletion strains, locus YMR307W, strain GAS1, active compounds read low 1.01 and 1 | S. cerevisiae deletion strains, locus YNL067W, strain RPL9B, active compounds read low 0.992 | S. cerevisiae deletion strains, locus YNL071W, strain lat1, active compounds read low 1.01 | S. cerevisiae deletion strains, locus YNL128W, strain TEP1, active compounds read low 0.965 and 0.986 | S. cerevisiae deletion strains, locus YNL175C, strain NOP13, active compounds read low 1.01 | S. cerevisiae deletion strains, locus YNL183C, strain NPR1, active compounds read low 0.912 | S. cerevisiae deletion strains, locus YNL197C, strain WHI3, active compounds read low 1.01 | S. cerevisiae deletion strains, locus YNL209W, strain ssb2, active compounds read low 1.02 | S. cerevisiae deletion strains, locus YNL224C, strain SQS1, active compounds read low 0.995 | S. cerevisiae deletion strains, locus YNL233W, strain BNI4, active compounds read low 1 | S. cerevisiae deletion strains, locus YNL248C, strain rpa49, active compounds read low 1 | S. cerevisiae deletion strains, locus YNL250W, strain rad50, active compounds read low 0.998 | S. cerevisiae deletion strains, locus YNL271C, strain bni1, active compounds read low 0.991 | S. cerevisiae deletion strains, locus YNL298W, strain CLA4, active compounds read low 0.981 | S. cerevisiae deletion strains, locus YNL307C, strain MCK1, active compounds read low 0.978 | S. cerevisiae deletion strains, locus YNL322C, strain KRE1 (second series), active compounds read low 0.99 | S. cerevisiae deletion strains, locus YNL322C, strain KRE1, active compounds read low 0.992 | S. cerevisiae deletion strains, locus YNR049C, strain mso1, active compounds read low 1.01 | S. cerevisiae deletion strains, locus YNR052C, strain pop2, active compounds read low 0.98 | S. cerevisiae deletion strains, locus YOL006C, strain TOP1, active compounds read low 1.07 | S. cerevisiae deletion strains, locus YOL012C, strain htz1 1.12 | S. cerevisiae deletion strains, locus YOL147C, strain pex11, active compounds read low 0.981 | S. cerevisiae deletion strains, locus YOR001W, strain rrp6, active compounds read low 1.02 | S. cerevisiae deletion strains, locus YOR061W, strain CKA2, active compounds read low 1 | S. cerevisiae deletion strains, locus YOR069W, strain VPS5, active compounds read low 0.985 | S. cerevisiae deletion strains, locus YOR070C, strain gyp1, active compounds read low 1.01 | S. cerevisiae deletion strains, locus YOR080W, strain dia2, active compounds read low 1.02 | S. cerevisiae deletion strains, locus YOR083W, strain WHI5 (second series), active compounds read low 1.01 | S. cerevisiae deletion strains, locus YOR083W, strain WHI5, active compounds read low 0.998 | S. cerevisiae deletion strains, locus YOR106W, strain vam3, active compounds read low 1.04 | S. cerevisiae deletion strains, locus YOR136W, strain idh2, active compounds read low 0.998 | S. cerevisiae deletion strains, locus YOR144C, strain elg1, active compounds read low 0.992 | S. cerevisiae deletion strains, locus YOR184W, strain ser1, active compounds read low 1 | S. cerevisiae deletion strains, locus YOR231W, strain MKK1, active compounds read low 0.983 | S. cerevisiae deletion strains, locus YOR265W, strain rbl2, active compounds read low 1.01 | S. cerevisiae deletion strains, locus YOR270C, strain vph1, active compounds read low 1.04 | S. cerevisiae deletion strains, locus YOR290C, strain snf2, active compounds read low 0.998 | S. cerevisiae deletion strains, locus YOR316C, strain cot1, active compounds read low 0.979 | S. cerevisiae deletion strains, locus YPL051W, strain arl3, active compounds read low 0.999 | S. cerevisiae deletion strains, locus YPL055C, strain LGE1, active compounds read low 1.01 | S. cerevisiae deletion strains, locus YPL078C, strain atp4, active compounds read low 1.04 | S. cerevisiae deletion strains, locus YPL106C, strain sse1, active compounds read low 1.06 | S. cerevisiae deletion strains, locus YPL240C, strain hsp82, active compounds read low 1 | S. cerevisiae deletion strains, locus YPL241C, strain CIN2, active compounds read low 0.994 and 1 | S. cerevisiae deletion strains, locus YPL256C, strain CLN2, active compounds read low 0.945 | S. cerevisiae deletion strains, locus YPR119W, strain clb2, active compounds read low 0.986 | S. cerevisiae deletion strains, locus YPR141C, strain kar3, active compounds read low 0.979 | S. cerevisiae deletion strains, locus YPR163C, strain tif3, active compounds read low 0.979 | S. cerevisiae deletion strains, locus YPR167C, strain met16, active compounds read low 0.987 | S. cerevisiae deletion strains, strain wtn01, active compounds read low 0.969 | S. cerevisiae strains, strain wild type, active compounds read low 1

Reference: PubChem BioAssay AID1159580 (chemical genetic matrix, 2015)
